From PubChem BioAssay
Most compounds without a hit are left out; they make up all but 18% or so of the library.
DT40 TDP1 CPT: qHTS for Inhibitors of human tyrosyl-DNA phosphodiesterase 1 (TDP1): qHTS in cells in presence of CPT | chicken DT40 Tdp1-/-;hTDP1 cells + 20 nM CPT, ATP luminescence, 48 h | Potency, µM (top dose mostly 46.2 µM), for inactives: at the top dose activity change, negative = growth inhibition, usual class: inhibitors | 12% of 420,000 active | AID 686979, 2013; note: potency is the fitted concentration of half-maximal effect; nearly all actives have a fitted effect of over 55% in size
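Chicken DT40 Tdp1-/- cells complemented with human TDP1, 400 cells/well, exposed to compounds plus 20 nM camptothecin for at least 48 h at 37 C; viability read as ATP content by CellTiter-Glo luminescence.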
Six1-Eya2 blk: qHTS Assay for Inhibitors of the Six1/Eya2 Interaction. Homeobox protein SIX1 (Homo sapiens) + Protein phosphatase EYA2 (Homo sapiens), …. AlphaScreen GST-Six1/His-Eya2 binding, biochemical; hits give low values. activity change, % (test concentration not listed). 0.56% of 360,000 active. AID 651725, 2012; in the data active = activity change below about -65%; inconclusive = mostly about -30% to -63%
Target sequence (O00167 whole entry, looked up): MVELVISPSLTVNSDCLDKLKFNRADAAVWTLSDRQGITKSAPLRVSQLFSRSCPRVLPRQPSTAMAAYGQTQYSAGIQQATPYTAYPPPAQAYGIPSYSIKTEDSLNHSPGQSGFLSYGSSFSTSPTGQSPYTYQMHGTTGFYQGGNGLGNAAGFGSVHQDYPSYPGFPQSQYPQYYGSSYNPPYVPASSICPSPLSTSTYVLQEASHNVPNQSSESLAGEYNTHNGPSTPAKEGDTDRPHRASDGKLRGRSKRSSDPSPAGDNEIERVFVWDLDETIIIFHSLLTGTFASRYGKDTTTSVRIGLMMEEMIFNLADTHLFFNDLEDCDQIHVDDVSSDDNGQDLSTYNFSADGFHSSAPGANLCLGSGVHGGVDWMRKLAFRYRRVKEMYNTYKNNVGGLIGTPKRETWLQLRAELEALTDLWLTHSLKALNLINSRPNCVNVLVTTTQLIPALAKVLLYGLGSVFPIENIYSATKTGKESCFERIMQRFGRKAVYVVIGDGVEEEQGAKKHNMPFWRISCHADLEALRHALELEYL
Target sequence (Q15475 whole entry, looked up): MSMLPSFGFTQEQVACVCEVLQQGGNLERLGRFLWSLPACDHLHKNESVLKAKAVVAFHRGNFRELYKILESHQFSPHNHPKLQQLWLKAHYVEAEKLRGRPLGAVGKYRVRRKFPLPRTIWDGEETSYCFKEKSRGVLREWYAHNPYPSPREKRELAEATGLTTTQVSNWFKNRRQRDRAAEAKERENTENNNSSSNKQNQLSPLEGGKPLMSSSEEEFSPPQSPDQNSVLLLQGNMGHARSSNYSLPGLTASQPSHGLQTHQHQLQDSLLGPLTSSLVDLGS
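Compounds are tested against tagged Six1 and Eya2 proteins bridged by glutathione donor and nickel acceptor beads; after a one-hour incubation at 37 °C without light, AlphaScreen emission is recorded.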
IL1B secr inh: qHTS for Inhibitors of Inflammasome Signaling: IL-1-beta AlphaLISA Primary Screen; THP-1 LPS/ATP IL-1B secretion, AlphaLISA, 16 h; hits give low values; 4.7% of 360,000 active; activity change, % at 57.5 µM; AID 743279, 2014; in the data active = activity change below about -50%; inconclusive = mostly about -30% to -49%
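THP-1 cells pretreated 1 hr with compounds (up to 57.5 uM final), then stimulated with LPS (250 ng/mL final) plus ATP (1.25 mM final); secreted IL-1B measured by AlphaLISA after 16 hr, decreased signal indicating inhibition.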
TDP1 cell noCPT: qHTS for Inhibitors of human tyrosyl-DNA phosphodiesterase 1 (TDP1): qHTS in cells in absence of CPT | DT40 Tdp1-/- hTDP1 cells, no CPT, ATP luminescence, 48 h | Potency, µM (top dose mostly 46.2 µM), for inactives: at the top dose activity change, negative = growth inhibition, usual class: inhibitors | 15% of 420,000 active | AID 686978, 2013; note: potency is the fitted concentration of half-maximal effect; nearly all actives have a fitted effect of over 55% in size
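A cellular qHTS used chicken DT40 cells lacking endogenous Tdp1 but carrying stably transfected human TDP1. Compounds were applied without camptothecin, and cell growth kinetics were judged by ATP-dependent luminescence after ≥48 hr.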
TDP1 block: qHTS Assay for Inhibitors of Tyrosyl-DNA Phosphodiesterase (TDP1). recombinant TDP1, AlphaScreen DNA substrate cleavage. Potency, µM (highest dose often 130 µM), inactives show at the highest dose activity change, negative = inhibition, most hits filed as inhibitors. 0.28% of 350,000 active; note: potency is the fitted concentration of half-maximal effect; nearly all actives have a fitted effect of over 40% in size
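Enzyme-compound mixtures sat 15 min at room temperature, followed by a 5 min reaction with 15 nM final substrate and 10 min with AlphaScreen beads. Recombinant human Tdp1 was used at 1 nM final.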
CtBP-E1A inh: qHTS Assay for Inhibitors of the CtBP/E1A Interaction; AlphaScreen GST-E1A/His-CtBP binding, 1536-well; hits give low values; activity change, % (concentration not given with the values); 0.49% of 340,000 active; in the data active = activity change below about -65%; inconclusive = mostly about -30% to -63%
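GST-E1A and His-tagged CtBP (125 nM each as 5X stock) were preincubated with pin-transferred compound for 2 h at 37 °C in the dark, then glutathione donor and nickel acceptor beads were added for 1 h before AlphaScreen reading.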
Active calls of the source: *; ? = inconclusive; . = no result given; [ ] = dose if it differs, or a comment. Unless noted, calls come from the whole dose curve; as a rule, active = well fitted curve in the direction sought with a large enough effect; inconclusive = small, poorly fitted or top-dose-only effect, or another doubt; inactive = no such curve, though single readings can be large; an effect the other way counts as inactive or inconclusive. % is set by controls: 0 for no effect and ±100 for the full control effect.

SMILES	DT40 TDP1 CPT	Six1-Eya2 blk	IL1B secr inh	TDP1 cell noCPT	TDP1 block	CtBP-E1A inh
C/C(=N\NC(=S)NCc1ccccc1)c1cccc(Br)c1	15µM*	-19	-14	21µM*	-10%	-2
Cc1coc2c1c(C)cc1oc(=O)c(Cc3ccccc3)c(C)c12	?	3	-4	?	6%	7
O=C(COc1ccc(Cl)cc1)Nc1sc2c(c1C(=O)Nc1cccc(Cl)c1)CCCC2	18µM*	.	.	7.3µM*	3%[12.3 µM]	.
C=C1CCN(C(CC(C)C)C(=O)Nc2nc3ccc(Cl)cc3s2)S(=O)(=O)c2ccccc21 (stereo not drawn)	.	.	.	.	7%	.
CSc1cccc(NC(=S)N2CCC(N(C)C3CCCCC3)CC2)c1	2%	3	-27	?	8%	-7
Cc1coc2cc3oc(=O)c(CCC(=O)NCCCN4CCOCC4)c(C)c3cc12	?	1	1	?	.	6
CCn1c(SCC(=O)Nc2nc(C)cs2)nnc1-c1ccoc1C	-7%	-1	21	-11%	7%	5
CCOc1ccc(/C=C2\CCc3ccccc3C2=O)cc1	2%	-3	-10	?	1%	-10
Cc1ccc(NC2=C(Cl)C(=O)OC2OC(=O)c2ccco2)c(C)c1 (stereo not drawn)	?	3	0	-45%	.	6
COc1cccc(CNC(=O)c2ccc3c(c2)nc2n3CCOC2)c1OC	6%	.	.	-10%	3%	.
NNC(=O)c1sc(-c2ccc(Cl)cc2)cc1N	-11%	12	-78*	-7%	-5%	0
CCN1C(=O)[C@H]2[C@@H](c3ccc(-c4cccc(Cl)c4)c(OC)c3)N3CCC[C@@]3(C(=O)OC)[C@H]2C1=O	13µM*	-8	-51*	9.2µM*	0%	-2
CCOc1cc(/C=C2\CN(CC)C/C(=C\c3ccc(O)c(OCC)c3)C2=O)ccc1O	5.2µM*	3	-104*	4.1µM*	.	4
CC(NC(=O)Cc1ccc(-c2ccccc2)cc1)c1ccccc1 (stereo not drawn)	26µM*	4	-22	?	2%	7
CC(O)CN(CC(C)O)c1ccc2c(c1)Cc1cc([N+](=O)[O-])ccc1-2 (stereo not drawn)	18µM*	0	?	15µM*	.	1
Cc1ccc(C)c(Nc2ncccc2C(=O)NCc2cccs2)c1	?	-3	-7	?	3%	1
Cn1c(=O)c2c(nc(N3CCOCC3)n2Cc2ccccc2)n(C)c1=O	?	.	.	26µM*	.	.
COc1ccc(Oc2ncc3ncc(=O)n(Cc4cccs4)c3n2)cc1	?	.	.	23µM*	.	.
c1ccc2c(NC3CCCC3)nnc(NC3CCCC3)c2c1	?	1	-24	16µM*	5%	0
O=C1C=CC(=O)N1Nc1ccc(Br)cc1	-1%	20	8	0%	0%	1
